Results published in PubChem BioAssay (NCATS).
Results filed as inconclusive are left out. A call without a number means that no potency is given here. Activity calls are given as the source filed them. Calls follow the shape of the dose curve; as a rule, active = well fitted inhibition curve with a large enough effect; inconclusive = small, poorly fitted or top-dose-only effect; inactive = flat fitted curve, though single readings scatter.

The molecules below were run on CP201 (assay: qHTS profiling for inhibitors of Plasmodium falciparum proliferation (AID 504749; also: nearly all actives have a fitted effect of over 60% in size)). Conditions: P. falciparum in erythrocytes, SYBR Green DNA, 72 h; series mostly up to 28.7 µM.
Outline: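 Readout was DNA-dye fluorescence from lysed cultures, ex 485/em 535 nm. Parasitized red cells had grown 72 h with compound; data scaled between 0.29 uM artemisinin and DMSO wells and corrected using vehicle-only plates.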
`COc1cc(S(C)=O)ccc1-c1nc2ncccc2[nH]1` (stereo not given) was tested, and the Potency was “inactive”.
With `CCOc1ccc(S(=O)(=O)O)c2cccnc12` the Potency was “inactive”.
With `NC(=S)NS(=O)(=O)c1ccc(N)cc1` the Potency was “inactive”.
For `C[C@]12CC[C@@H]3c4ccc(OC(=O)c5ccccc5)cc4CC[C@H]3[C@@H]1CC[C@@H]2O`, the Potency was “inactive”.
For `CC(CCc1ccc(O)cc1)NCC(O)c1ccc(O)cc1` (stereo not given), the Potency was “inactive”.
`FC(F)(F)C(F)(F)C(F)(F)C(F)(F)C(F)(F)C(F)(F)F` was tested, and the Potency was “inactive”.
For `CN(C)CCOc1ccc(/C(=C(/CCCl)c2ccccc2)c2ccccc2)cc1`, the Potency was “inactive”.
With `CNC(=O)OCc1cccc(COC(=O)NC)n1` the Potency was “inactive”.
With `NCC[C@H](O)C(=O)N[C@@H]1C[C@H](N)[C@@H](O[C@H]2O[C@H](CN)[C@@H](O)[C@H](O)[C@H]2O)[C@H](O)[C@H]1O[C@H]1O[C@H](CO)[C@@H](O)[C@H](N)[C@H]1O` the Potency was “inactive”.
In the case of `NC(N)=O`, the Potency is reported as “inactive”.
With `CC1CCCCN1CCCOC(=O)c1ccccc1` (stereo not given) the Potency was “inactive”.
`COC(=O)CCC[N+](C)(C)C` was tested, and the Potency was “inactive”.
`COC(=O)CC[C@H](N)C(=O)O` was tested, and the Potency was “inactive”.
With `O=C(OCc1ccccc1)c1ccc(O)cc1` the Potency was “inactive”.
In the case of `CC(C)(CO)[C@@H](O)C(=O)NCCC(=O)NCCSSCCNC(=O)CCNC(=O)[C@H](O)C(C)(C)CO`, the Potency is reported as “inactive”.
With `COC(=O)c1ccccc1O` the Potency was “inactive”.
With `OC[C@H]1O[C@@](CO)(O[C@H]2O[C@H](CO)[C@@H](O)[C@H](O)[C@H]2O)[C@@H](O)[C@@H]1O` the Potency was “inactive”.
In the case of `Nc1nccs1`, the Potency is reported as “inactive”.
For `c1ccc2ccccc2c1`, the Potency was “inactive”.
`O=S(=O)(O)CCCS(=O)(=O)O` was tested, and the Potency was “inactive”.
In the case of `O=C1c2ccccc2C(=O)c2c1ccc(O)c2O`, the Potency is reported as “inactive”.
`O=C(NNCNNC(=O)c1ccncc1)c1ccncc1` was tested, and the Potency was “inactive”.
With `[O]=[Bi][O]C(=O)[O][Bi]=[O]` the Potency was “inactive”.
`C=CCN1CCCC1CNC(=O)c1cc(S(N)(=O)=O)cc(OC)c1OC` (stereo not given) was tested, and the Potency was “inactive”.
For `CC(C)[C@H](N)C(=O)OCC(CO)OCn1cnc2c(=O)[nH]c(N)nc21` (stereo not given in full), the Potency was “inactive”.
With `CCCCCCCCCCCCCCCCCC(=O)OC[C@@H](O)[C@H]1OC[C@H](O)[C@H]1O` the Potency was “inactive”.
`CC(=O)[C@H]1CC[C@H]2[C@@H]3C=CC4=CC(=O)CC[C@@]4(C)[C@H]3CC[C@]12C` was tested, and the Potency was “inactive”.
With `CCCC(=O)O` the Potency was “inactive”.
For `CC1(C)S[C@@H]2[C@H](NC(=O)C3(N)CCCCC3)C(=O)N2[C@H]1C(=O)O`, the Potency was “inactive”.
For `CCCCCCCCCCCC(=O)OCC(O)CO` (stereo not given), the Potency was “inactive”.
`CCOc1ccc(NC(=S)Nc2ccc(OCC)cc2)cc1` was tested, and the Potency was “inactive”.
With `C[C@H](CCC(=O)O)[C@H]1CC[C@H]2[C@@H]3CC[C@@H]4C[C@H](O)CC[C@]4(C)[C@H]3C[C@H](O)[C@]12C` the Potency was “inactive”.
In the case of `CC(C)(COP(=O)(O)OP(=O)(O)OC[C@H]1O[C@@H](n2cnc3c(N)ncnc32)[C@H](O)[C@@H]1OP(=O)(O)O)C(O)C(=O)NCCC(=O)NCCS` (stereo not given in full), the Potency is reported as “inactive”.
In the case of `O=C(CCCCCCCCCCCCC1CCCC1)Nc1ccc(S(=O)(=O)c2ccc(NC(=O)CCCCCCCCCCCCC3CCCC3)cc2)cc1`, the Potency is reported as “inactive”.
For `Nc1nc(=O)n([C@@H]2CS[C@H](CO)O2)cc1F`, the Potency was “inactive”.
`O=C(O)CCC/C=C\C[C@@H]1[C@@H](/C=C/[C@@H](O)COc2cccc(C(F)(F)F)c2)[C@H](O)C[C@@H]1O` was tested, and the Potency was “inactive”.
In the case of `Cc1c(Cl)cccc1Nc1ncccc1C(=O)O`, the Potency is reported as “inactive”.
For `CC(C)=CCC/C(C)=C/CC/C(C)=C/CC/C=C(\C)CC/C=C(\C)CCC=C(C)C`, the Potency was “inactive”.
For `CC(=O)Nc1ccc(OC(C)=O)cc1`, the Potency was “inactive”.
For `CC(=O)N[C@@H]1C(O[C@H]2O[C@H](C(=O)O)C(O)[C@H](O)[C@H]2O)[C@H](O)[C@@H](CO)O[C@H]1O[C@@H]1C(C(=O)O)O[C@@H](O[C@H]2[C@H](O)[C@@H](CO)OC(O)[C@@H]2NC(C)=O)[C@H](O)[C@H]1O` (stereo not given in full), the Potency was “inactive”.
